Test results: PubChem BioAssay AID493073 (Broad Institute, 2011)
Among all 1,200 compounds or so, about 810 (68%) were called active. The rule behind the calls is not given here. So high a share suggests a set chosen from earlier hits. Not all results are given here. Potency and affinity values are given separately.

Assay: reducers of TRPM1 reporter luminescence, concentration series – cell-based, SK-MEL-5, cherry-picked, set 3, MITF inhibitor project, dose response (AID 493073)
Conditions: SK-MEL-5 TRPM1 promoter luciferase, 24 h; series mostly up to 35 µM; activity change, negative = inhibition: at the top concentration
With `O=[N+]([O-])c1ccc(N/N=C/C=C/c2ccco2)cc1` the “activity change, negative = inhibition” value was 51% (inactive).
In the case of `CCN(CC)CC(=O)Nc1scc2c1c(=O)oc1ccccc12`, the “activity change, negative = inhibition” value is reported as 129% (inactive).
In the case of `Fc1ccc(-c2nnc(-c3ccc(F)cc3)o2)cc1`, the “activity change, negative = inhibition” value is reported as 47.1% (inactive).
In the case of `CCOC(=O)c1ccc(NC(=O)Cc2cccs2)cc1`, the “activity change, negative = inhibition” value is reported as 77.7% (inactive).
In the case of `CCc1ccc(Nc2nc(C)cc(C)n2)cc1`, the “activity change, negative = inhibition” value is reported as 83.9% (inactive).
In the case of `O=C(N/N=C/C(Cl)=C\c1ccccc1)c1cccs1`, the “activity change, negative = inhibition” value is reported as 64.5% (inactive).
In the case of `C/C(=C\c1ccccc1)C(=O)Nc1ccc(Cl)cn1`, the “activity change, negative = inhibition” value is reported as 47.7% (inactive).
For `Brc1cccc(/C=N/Nc2nn[nH]n2)c1`, the “activity change, negative = inhibition” value was -36.9% (inactive).
In the case of `Cc1ccc2cc(NC(=O)Cc3ccccc3)ccc2n1`, the “activity change, negative = inhibition” value is reported as 76.3% (inactive).
For `CN(c1cccc(NC(=O)COc2ccc(Cl)cc2Cl)c1)S(C)(=O)=O`, the “activity change, negative = inhibition” value was 40.2% (inactive).
In the case of `O=C(Nc1ccccc1)O/N=C/c1ccc(F)cc1`, the “activity change, negative = inhibition” value is reported as 42.1% (inactive).
For `O=C(N/N=C/c1ccccc1)c1ccco1`, the “activity change, negative = inhibition” value was 51.9% (inactive).
In the case of `O=C(C[n+]1cc(-c2ccc(F)cc2)n2c1CCC2)c1cccs1`, the “activity change, negative = inhibition” value is reported as 47.1% (inactive).
In the case of `COc1cc(-c2nnc(-c3ccco3)o2)ccc1OCc1ccccc1`, the “activity change, negative = inhibition” value is reported as 46.7% (inactive).
With `COc1ccc(C(=O)Nc2ccc3ccccc3c2)cc1OC` the “activity change, negative = inhibition” value was 80.8% (inactive).
In the case of `CCOC(=O)C1(Cc2ccccc2)CCCN(CCCn2cccn2)C1` (stereo not given), the “activity change, negative = inhibition” value is reported as -1.67% (inactive).
With `CCOc1ccc(-c2nnc(-c3cccs3)o2)cc1OCC` the “activity change, negative = inhibition” value was 136% (inactive).
In the case of `O=C(COc1ccc2c(c1)CCC2)N1CCc2ccccc21`, the “activity change, negative = inhibition” value is reported as 100% (inactive).
For `Cc1ccc2nc(-c3cccnc3)oc2c1`, the “activity change, negative = inhibition” value was 15.7% (inactive).
With `Oc1cc(NCc2cccnc2)ccc1-c1nc2ccccc2o1` the “activity change, negative = inhibition” value was 15.3% (inactive).
With `O=C(Nc1ccccc1Cl)c1cc(=O)c2ccccc2o1` the “activity change, negative = inhibition” value was -80.1% (inactive).
In the case of `CC(C)c1ccc(CNc2ncccn2)cc1`, the “activity change, negative = inhibition” value is reported as 103% (inactive).
For `COCc1nc(-c2ccc(-c3ccccc3)nc2OC)no1`, the “activity change, negative = inhibition” value was 6% (inactive).
In the case of `COc1ccc(S(=O)NC2CCCCC2)c(OC)c1C` (stereo not given), the “activity change, negative = inhibition” value is reported as 21.7% (inactive).
With `COc1cc(CN2CCC(Cc3ccccc3)CC2)cc(OC)c1OC` the “activity change, negative = inhibition” value was 102% (inactive).
In the case of `O=C(CCCCC(=O)NN=Cc1ccccc1O)NN=Cc1ccccc1O`, the “activity change, negative = inhibition” value is reported as 23.5% (inactive).
For `CC(C)C(NC(=O)OCc1ccccc1)C(=O)OCC(=O)N1CCCCC1` (stereo not given), the “activity change, negative = inhibition” value was 5.47% (inactive).
With `Cc1ccc2c(COC(=O)c3n[nH]c4ccccc34)cc(=O)oc2c1` the “activity change, negative = inhibition” value was 114% (inactive).
For `N#Cc1ccc(-c2cccnc2)nc1SCC(=O)c1ccccc1`, the “activity change, negative = inhibition” value was 33.3% (inactive).
For `O=C(CCCCl)NC(=S)Nc1ccc(N2CCOCC2)cc1`, the “activity change, negative = inhibition” value was 13.8% (inactive).
In the case of `CS(=O)(=O)c1ncc(Cl)c(C(=O)Nc2ccc3ccccc3c2)n1`, the “activity change, negative = inhibition” value is reported as -108% (inactive).
For `CCNc1nc(N)c(C(=O)c2ccc(Cl)s2)s1`, the “activity change, negative = inhibition” value was 45.7% (inactive).
For `COc1ccc(-c2nc(-c3ccncc3)no2)cc1OC`, the “activity change, negative = inhibition” value was 111% (inactive).
For `c1ccc(OCc2nn3c(-c4ccccn4)nnc3s2)cc1`, the “activity change, negative = inhibition” value was 51% (inactive).
For `COc1cccc(/C=N/NC(=O)CN2CC(c3ccccc3)CC2=O)c1OC` (stereo not given), the “activity change, negative = inhibition” value was -2.27% (inactive).
For `Cc1cc(/C=C(\C#N)C(=O)O)c(C)n1CC(C)C`, the “activity change, negative = inhibition” value was 8.27% (inactive).
With `CSCCNC(=O)c1ccc2nc(Cc3ccccc3F)oc2c1` the “activity change, negative = inhibition” value was 85.4% (inactive).
For `Cc1nc2ccc(NC(=O)c3ccco3)cc2nc1C`, the “activity change, negative = inhibition” value was 7.37% (inactive).
For `O=C(Nc1ccc2nc(-c3ccccc3)[nH]c2c1)c1ccco1`, the “activity change, negative = inhibition” value was 128% (inactive).
With `Cc1nc(NC(=O)C2CC2)sc1C(=O)Nc1ccccc1Cl` the “activity change, negative = inhibition” value was 64.3% (inactive).
In the case of `O=C(CSCc1c(F)cccc1F)Nc1ccccc1`, the “activity change, negative = inhibition” value is reported as 134% (inactive).
In the case of `CN(C)c1ccc(/C=N\NC(=O)c2cccc3cc[nH]c23)cc1`, the “activity change, negative = inhibition” value is reported as 27.5% (inactive).
For `O=C(CCC1CCCN(C(=O)c2cc3ccccc3o2)C1)NCc1ccc(F)c(F)c1` (stereo not given), the “activity change, negative = inhibition” value was 3.79% (inactive).
For `CN(C)CCCNc1nc2sc3c(c2c(=O)n1CCc1ccccc1)CCCCC3`, the “activity change, negative = inhibition” value was -102% (inactive).
With `CCOC(=O)C1CCCN(C(=O)C2CCN(S(=O)(=O)CC)CC2)C1` (stereo not given) the “activity change, negative = inhibition” value was 93% (inactive).
In the case of `N/C(=N\OC(=O)c1ccc(Cl)cc1Cl)c1ccncc1`, the “activity change, negative = inhibition” value is reported as 21.6% (inactive).
In the case of `CC(C)S(=O)(=O)c1csc(C(=O)Nc2ccc(F)cc2)c1N`, the “activity change, negative = inhibition” value is reported as 52% (inactive).
With `C/C(=N\Nc1cc(N2CCOCC2)ncn1)c1ccccc1` the “activity change, negative = inhibition” value was 65.8% (inactive).
In the case of `Cc1ccc(/C=c2/sc3n(c2=O)CCCN=3)o1`, the “activity change, negative = inhibition” value is reported as -79.4% (inactive).
In the case of `CCCCOc1ccc(-c2ncc([N+](=O)[O-])cn2)cc1`, the “activity change, negative = inhibition” value is reported as 84.2% (inactive).
In the case of `Cc1ccc2oc(=O)n(CCCOc3ccccc3)c2c1`, the “activity change, negative = inhibition” value is reported as 102% (inactive).
With `CN(CC(=O)N1CCCCCC1)S(=O)(=O)c1ccccc1` the “activity change, negative = inhibition” value was 43.9% (inactive).
In the case of `CC1CCN(C(=O)c2cc3ccccc3o2)CC1`, the “activity change, negative = inhibition” value is reported as 102% (inactive).
In the case of `Nc1nnc(/C=C/c2ccccc2Cl)s1`, the “activity change, negative = inhibition” value is reported as 39% (inactive).
For `CC(=O)c1c(C)[nH]c(C(=O)Nc2ccc(C)c(C)c2)c1C`, the “activity change, negative = inhibition” value was -69.8% (inactive).
With `CC(C)(C)OC(=O)N1CCN(C(=O)c2nc[nH]c2C(=O)N2CCN(c3ccccc3)CC2)CC1` the “activity change, negative = inhibition” value was -40.2% (inactive).
With `NC(=O)c1ccccc1NC(=O)/C=C/c1cccc(Cl)c1` the “activity change, negative = inhibition” value was 110% (inactive).
With `O=C1N=C(N2CCOCC2)S/C1=C\C=C/c1ccccc1` the “activity change, negative = inhibition” value was 61.8% (inactive).
For `O=Cc1ccc(N2Cc3ccccc3C2)cc1`, the “activity change, negative = inhibition” value was 35.6% (inactive).
With `Cc1cc(Cl)ccc1OCCCC(=O)N1CCOCC1` the “activity change, negative = inhibition” value was 94.9% (inactive).
With `C=CCN1C(=O)S/C(=C\c2ccc(N3CCOCC3)cc2C)C1=O` the “activity change, negative = inhibition” value was 92% (inactive).
In the case of `CC(C)(C)N=Cc1cc(-c2ccccc2)sc1O`, the “activity change, negative = inhibition” value is reported as 80.6% (inactive).
For `CCOC(=O)c1cnc2c(ccc3ccccc32)c1N`, the “activity change, negative = inhibition” value was 7.22% (inactive).
With `c1ccc(-n2ncc3c(NCc4cccs4)ncnc32)cc1` the “activity change, negative = inhibition” value was 10.2% (inactive).
For `COCC(C)Nc1ncnc2c1cnn2-c1ccc(Cl)cc1` (stereo not given), the “activity change, negative = inhibition” value was 22.2% (inactive).
With `CCCCN=C(C)c1c(O)c2ccccc2oc1=O` the “activity change, negative = inhibition” value was 114% (inactive).
With `COc1ccccc1-c1nc(-c2ccc(C)nc2OC)no1` the “activity change, negative = inhibition” value was 94.9% (inactive).
For `COc1ccccc1-c1nnc(-c2ccc(C)cc2)o1`, the “activity change, negative = inhibition” value was -51.6% (inactive).
With `CCCCOC(=O)c1[nH]c(C)c(C(=O)OC)c1C` the “activity change, negative = inhibition” value was -83.5% (inactive).
With `CCOC(=O)c1cc2sccc2n1CC(=O)N1c2ccccc2CC1C` (stereo not given) the “activity change, negative = inhibition” value was -77.9% (inactive).
For `CCN(C(=O)c1ccco1)c1nc(-c2ccc(OC)cc2)cs1`, the “activity change, negative = inhibition” value was 42.3% (inactive).
For `CS(=O)(=O)c1ccc2nc(NC(=O)c3ccccc3Br)sc2c1`, the “activity change, negative = inhibition” value was 25.9% (inactive).
For `Cc1ccc(-c2noc(CN3CCCCC3)n2)cc1`, the “activity change, negative = inhibition” value was 132% (inactive).
With `CCCCOc1ccc(-c2nnn(C(C)(C)C(=O)OC)n2)cc1` the “activity change, negative = inhibition” value was 47.7% (inactive).
In the case of `COc1ccc(/C=N/N=C2/SCC(=O)N2Cc2ccccc2)cc1`, the “activity change, negative = inhibition” value is reported as -76.4% (inactive).
For `O=[N+]([O-])c1ccccc1OCCCOc1cccc2cccnc12`, the “activity change, negative = inhibition” value was 124% (inactive).
For `C=CCOc1ccc(/C=C/C(C)=N\O)cc1`, the “activity change, negative = inhibition” value was 95.6% (inactive).
In the case of `COc1ccc(C(=O)/C=C(\C)Nc2ccc3c(c2)OCO3)cc1`, the “activity change, negative = inhibition” value is reported as 32.1% (inactive).
For `O=C(CSc1ccccn1)c1ccc2c(c1)OCO2`, the “activity change, negative = inhibition” value was 40.3% (inactive).
In the case of `CCOC(=O)C1(Cc2cccc(OC)c2)CCCN(C(=O)CSC)C1` (stereo not given), the “activity change, negative = inhibition” value is reported as 115% (inactive).
